The results in this text go back to PubChem BioAssay (NCATS).

“And” between values parts separate entries of the source, which are not always exact repeats. Identical values can stand only once. Results filed as inconclusive are left out. The source made the active and inactive calls. Calls come from the whole dose curve.

Experiment [1] in a line: Cytotoxicity counterscreen for inhibitors of SARS-CoV-2 cell entry (AID 1645845). Note: nearly all actives have a fitted effect of over 50% in size. The following applies: cell viability (SARS-CoV-2 entry assay cells); series mostly up to 57.1 µM. In outline: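 Expi293F/hACE2 cells seeded overnight; cpd pin-transferred in DMSO, 1 h preincubation, + media, 48 h 37 C 5% CO2; ATPLite 1step luminescence; normalized to cells and no cells.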
(In general: A counterscreen serves to expose hits that act by an unwanted route or on another target.)

Experiment [2] is described as follows: Primary qHTS to identify inhibitors of SARS-CoV-2 cell entry (AID 1645846). Note: nearly all actives have a fitted effect of over 45% in size. The following applies: SARS-CoV-2 pseudovirus cell entry assay, luminescence; activity change, negative = inhibition: at 57.1 µM (top of the series) unless noted; series mostly up to 57.1 µM. The procedure, abridged: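 Using luciferase-reporting pseudoviruses carrying Wuhan-Hu-1 spike, the screen tracks entry into stably ACE2-expressing cells over 48 hr. Activity is expressed relative to spike particles versus particles lacking any fusion protein.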
On the technique in general: qHTS replaces the single test concentration by a dilution series.

For the compound `c1ccc2sc(SSc3nc4ccccc4s3)nc2c1`, the Potency result in experiment [1] and in experiment [2] was “inactive” each time.
Regarding `COc1ccc(NS(=O)(=O)c2ccc(N)cc2)nn1`, the Potency result in experiment [1] and in experiment [2] was “inactive” in each case.
As for `Cc1noc(NS(=O)(=O)c2ccc(N)cc2)c1C`, in experiment [1], the Potency result was “inactive”. In addition, in experiment [2], the activity change, negative = inhibition is -11.7%.
As for `CC(C)(CO)[C@@H](O)C(=O)NCCCO`, the Potency entry in experiment [1] and in experiment [2] was “inactive” each time.
Regarding `CCCC(O)C(CC)CO` (stereo not given), the Potency result in experiment [1] and in experiment [2] was “inactive” throughout.
Consider `Cc1oc(=O)oc1COC(=O)[C@@H]1N2C(=O)[C@@H](NC(=O)[C@H](N)c3ccccc3)[C@H]2SC1(C)C`, for which the Potency entry in experiment [1] and in experiment [2] was “inactive” each time.
As to `NC(N)=Nc1nc(CSCC/C(N)=N/S(N)(=O)=O)cs1`, the Potency result in experiment [1] and in experiment [2] was “inactive” each time.
`CC(N=C(NC#N)Nc1ccncc1)C(C)(C)C` (stereo not given): in experiment [1], the Potency result was “inactive”. Besides, in experiment [2], the activity change, negative = inhibition is -37.8%.
For `CC(=O)N(CC(O)CO)c1c(I)c(C(=O)NCCO)c(I)c(C(=O)NCC(O)CO)c1I` (stereo not given) the same measures were “inactive” and -15%.
Consider `CC(=O)N(c1onc(C)c1C)S(=O)(=O)c1ccc(N)cc1`, for which the Potency entry in experiment [1] and in experiment [2] was “inactive” in each case.
As to `CCn1cc(C(=O)O)c(=O)c2cc(F)c(N3CCNC(C)C3)c(F)c21` (stereo not given), the Potency result in experiment [1] and in experiment [2] was “inactive” in each case.
Take `CCOC(=O)[C@H](CCc1ccccc1)N[C@@H](C)C(=O)N1CCC[C@H]1C(=O)O`: in experiment [1], the Potency result was “inactive”. In addition, the activity change, negative = inhibition in experiment [2] was -3.71% and -6.05%.
For `CCOC(=O)/C=C(C)/C=C/C=C(C)/C=C/c1c(C)cc(OC)c(C)c1C`, the Potency entry in experiment [1] is “inactive”. For the same compound, the activity change, negative = inhibition in experiment [2] is -11.5%.
Take `Nc1ccc(C(=O)Oc2ccccc2)c(O)c1`: the Potency entry in experiment [1] and in experiment [2] was “inactive” throughout.
`CC(=O)OCC1=C(C(=O)O)N2C(=O)[C@@H](NC(=O)Cc3cccs3)[C@H]2SC1`: in experiment [1], the Potency entry is “inactive”. In experiment [2], the activity change, negative = inhibition stood at 1.38%.
For `COc1cc(OC)c(C(=O)CCCN2CCCC2)c(OC)c1` the same measures were “inactive” and -26.6%.
Regarding `O=C(NCCO[N+](=O)[O-])c1cccnc1`, the Potency result in experiment [1] and in experiment [2] was “inactive” each time.
Consider `COc1cc(/C=C/C(=O)O[C@H]2CC[C@]34C[C@]35CC[C@]3(C)[C@@H]([C@H](C)CCC=C(C)C)CC[C@@]3(C)[C@@H]5CC[C@H]4C2(C)C)ccc1O`, for which the Potency result in experiment [1] and in experiment [2] was “inactive” each time.
As for `CC(C)=CCC1C(=O)N(c2ccccc2)N(c2ccccc2)C1=O`, in experiment [1], the Potency entry was “inactive”. In addition, the activity change, negative = inhibition in experiment [2] was -3.84%.
For the compound `CC(=O)OCC(=O)[C@@]1(O)CC[C@H]2[C@@H]3CCC4=CC(=O)CC[C@]4(C)[C@H]3C(=O)C[C@@]21C`, the Potency entry in experiment [1] was “inactive”. Also, the activity change, negative = inhibition in experiment [2] is -2.62% and -39.8%.
On to `O=C1CC[C@H](C(=O)N2CCCCC2)N1`, for which the Potency result in experiment [1] was “inactive”. In addition, in experiment [2], the activity change, negative = inhibition was 2.86%.
For the compound `CCN1C(=O)NC(c2ccccc2)C1=O` (stereo not given), the Potency result in experiment [1] was “inactive”. For the same compound, the activity change, negative = inhibition in experiment [2] is -1.94%.
For `COC(=O)C1=C(C)NC(C)=C(C(=O)OCCc2ccc(N3CCN(C(c4ccccc4)c4ccccc4)CC3)cc2)C1c1cccc([N+](=O)[O-])c1` (stereo not given) the same measures were “inactive” and -16.7%.
For `CC(=O)O[C@@H]1CC2C3CCc4cc(OC(=O)c5ccccc5)ccc4C3CCC2(C)[C@H]1OC(C)=O` (stereo not given in full) the same measures were “inactive” and 4.28%.
With `NCC[C@H](O)C(=O)N[C@@H]1C[C@H](N)[C@@H](O[C@H]2O[C@H](CN)[C@@H](O)[C@H](O)[C@@H]2O)[C@H](O)[C@@H]1O[C@H]1O[C@H](CO)[C@@H](O)[C@H](N)[C@@H]1O`, the outcome in experiment [1] is “inactive [at 0.702 µM]”. Moreover, in experiment [2], the activity change, negative = inhibition is -28% [at 0.702 µM].
With `Cc1c(I)c(=O)n(-c2ccccc2)n1C`, the Potency result in experiment [1] and in experiment [2] was “inactive” each time.
For `O=C(Oc1ccccc1)c1ccccc1O`, the Potency result in experiment [1] and in experiment [2] was “inactive” each time.
`CN1C(=O)OC(C)(C)C1=O`: the Potency entry in experiment [1] and in experiment [2] was “inactive” throughout.
In the case of `CC[N+](C)(CC)CCOC(=O)C1c2ccccc2Oc2ccccc21`, the Potency entry in experiment [1] and in experiment [2] was “inactive” in each case.
Take `COc1ccc(C2C(=O)c3ccccc3C2=O)cc1`: the Potency entry in experiment [1] and in experiment [2] was “inactive” each time.
Regarding `CN1CCN2c3ncccc3Cc3ccccc3C2C1` (stereo not given), the Potency entry in experiment [1] is “inactive”. The activity change, negative = inhibition in experiment [2] was -27.6% and -19.2%.
As to `O=S(=O)(O)c1ccc(O)cc1`, in experiment [1], the Potency entry is “inactive”. In experiment [2], the activity change, negative = inhibition was 2.14%.
Consider `COc1ccnc(CS(=O)c2nc3ccc(OC(F)F)cc3[nH]2)c1OC` (stereo not given), for which the Potency result in experiment [1] and in experiment [2] was “inactive” each time.
In the case of `CCCCC(CC)CNC(=O)CC(C)OC(=O)CCC(=O)O` (stereo not given), the Potency entry in experiment [1] and in experiment [2] was “inactive” throughout.
For the compound `OC[C@@H](O)[C@@H](O[C@@H]1O[C@H](CO)[C@H](O)[C@H](O)[C@H]1O)[C@H](O)[C@@H](O)CO`, the Potency entry in experiment [1] and in experiment [2] was “inactive” in each case.
Take `NCc1ccc(S(N)(=O)=O)cc1`: the Potency result in experiment [1] and in experiment [2] was “inactive” in each case.
Take `CC1(C)O[C@@H]2C[C@H]3[C@@H]4CCC5=CC(=O)C=C[C@]5(C)[C@@]4(F)[C@@H](O)C[C@]3(C)[C@]2(C(=O)CO)O1`: the Potency result in experiment [1] and in experiment [2] was “inactive” in each case.
For the compound `Cc1nnc(SCC2=C(C(=O)O)N3C(=O)[C@@H](NC(=O)Cn4cnnn4)[C@H]3SC2)s1`, the Potency result in experiment [1] and in experiment [2] was “inactive” throughout.
For `CCCCOC(=O)c1ccc(O)cc1`, the Potency result in experiment [1] and in experiment [2] was “inactive” in each case.
`O=C(O)[C@@H](O)[C@H](O)[C@H](O)[C@@H](O)C(=O)O`: in experiment [1], the Potency result was “inactive”. Further, the activity change, negative = inhibition in experiment [2] was -0.518%.
